High-throughput results from PubChem.
eIF4E-4G inh: eIF4E/eIF4G interaction inhibition in translation initiation; inhibition, % at 21.7 µM; AID 782; TR-FRET eIF4E-eIF4GI(517-606) binding, 2 h; actives 0.37% (n = 220,000);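 active = inhibition above about 30%, limit read from the data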;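 also: 0% = full FRET control wells and 100% = background wells lacking eIF4GI fragment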
PABP FP inh: PABP-poly(A) binding inhibition; actives 1% (n = 290,000); PABP-poly(A) RNA binding, fluorescence polarization; inhibition, % at 35 µM; AID 2014; P11940;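 also: calls also rest on retests at 20 µM and on dose response follow-up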
PERK inhibitor: inhibitors of human PERK kinase; CHO PERK-DD fusion, SEAP luminescence translation reporter; inhibition, % at 5.6 µM; actives 0.17% (n = 220,000);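 active = inhibition above the mean inhibition of all tested compounds plus 3 SD, set separately per screening campaign, cut at about 2.9% in these data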;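 also: PERK kinase domain activated by AP20187 dimerizer at 100 nM; 0% = DMSO with dimerizer and 100% = rapamycin at 8.4 µM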
eIF4H inh: inhibitors of RNA binding by human eIF4H; Q15056; actives 0.94% (n = 290,000); AID 2012; eIF4H fluorescence polarization binding assay; inhibition, % at 35 µM;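 also: calls also rest on retests at 20 µM and on dose response follow-up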
PfM18AAP inh: blocks P. falciparum M18 aspartyl aminopeptidase; recombinant PfM18AAP, H-Glu-NHMec fluorogenic cleavage; inhibition, % at 7.35 µM; actives 1.2% (n = 290,000); AID 1822;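 active = inhibition above the campaign mean inhibition over all tested compounds plus 3 SD, cut at about 28% in these data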;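 also: 0% = plate median of test compound wells and 100% = 2 mM ZnCl2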
MLLE-PAM2 inh: blocks PAM2 peptide binding to the PABP1 MLLE domain | actives 0.36% (n = 360,000) | GST-MLLE / FITC-PAM2 fluorescence polarization | P11940 | inhibition, % at 20 µM; in the data active = inhibition above about 35%, passing the limit was not always enough;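 also: plate controls were DMSO wells with GST-MLLE for no effect and wells lacking GST-MLLE protein for full effect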
Numbers without * were called inactive; ? = inconclusive; · = no result given; + = active, no number; [ ] = dose if it differs, or a comment. Hits are enriched below; roughly 2.4% of the tested compounds scored in any of these assays. Unless noted, no rule for the calls is given here.

SMILES	eIF4E-4G inh	PABP FP inh	PERK inhibitor	eIF4H inh	PfM18AAP inh	MLLE-PAM2 inh
Cc1ccc(NC(=O)CN2C(=O)S/C(=C\c3ccc(-c4cccc(C(=O)O)c4C)o3)C2=O)cc1C	58.2*	-8.7	0.4	67.5*	-1.7	1.8
O=C(NCC(O)CO)c1csc(Nc2cccc3ccccc23)n1 (stereo unspecified)	·	-1.7	·	8.7	7.9	17.6
CC(Nc1ccc(F)cc1)=[N+](C)CCNS(=O)(=O)c1ccc(Cl)cc1	·	51.4*	·	10.7	0.1	-121.0
O=C(c1cccn2c(=O)c3ccccc3nc12)N1CCN(Cc2ccc3c(c2)OCO3)CC1	·	-4.0	-1.0	-6.2	-4.2	-0.9
COc1ccc(C=Nc2cccnc2N)cc1	·	?	·	?	30.6*	11.5
O=[N+]([O-])c1cc([N+](=O)[O-])c2cc3ccccc3nc2c1	·	8.9	·	21.6	-11.6	45.1*
Cc1ccc(OCC(O)CNS(=O)(=O)c2ccccc2C(=O)N2CCCCC2)cc1 (stereo unspecified)	2.4	5.0	-0.1	3.4	-1.6	1.2
Cc1noc(/C=C/Nc2ccc(F)cc2F)c1[N+](=O)[O-]	-2.8	15.7	0.9	69.8	-2.0	50.1*
COc1cc(Cl)c(S(=O)(=O)NCCCn2ccnc2)cc1Cl	·	9.8	·	3.5	2.3	-15.4
Fc1c(F)c(F)c(/C=N/NC(=S)Nc2cccnc2)c(F)c1F	2.7	-7.8	1.2	-1.0	17.8	40.0*
Cc1ccc(-c2nc3ccccc3nc2Cl)cc1	4.4	5.3	0.5	-4.4	-10.8	-5.0
CCOc1ccccc1NC(=O)NNS(=O)(=O)c1cc(OC)ccc1OC	·	12.4	·	-7.7	4.1	20.3
COc1ccc(-c2ccc(CN3C(C(C)C)C(=O)N(Cc4cn(CC5CCCCC5)nn4)CCS3(=O)=O)cc2)cc1OC (stereo unspecified)	·	·	·	·	·	-7.2
COc1ccc(CCNC(=O)c2cc3c(=O)n4cccc(C)c4nc3n(Cc3ccco3)c2=N)cc1OC	·	27.8	·	63.3*	11.7	0.6
Cc1c(Cl)cccc1NC(=S)NCCc1ccc(C(F)(F)F)cc1	-2.1	2.1	0.9	-2.7	-13.9	16.2
COc1ccccc1NC(=O)CCC(=O)OCc1cccc([N+](=O)[O-])c1	1.1	4.1	0.3	8.1	1.0	2.2
O=S(=O)(c1ccccc1)N1CCN(CCO)CC1	·	2.8	·	-4.0	-1.9	-4.8
O=C(O)c1ccc(-c2nc(-c3ccccc3)c(-c3cccs3)[nH]2)cc1	1.4	-0.7	4.3*	-1.0	1.3	2.1
CCCCn1c(SCC(=O)c2ccccc2)nc2ccsc2c1=O	-0.2	-4.7	-0.9	-3.6	-5.1	-6.8
CN(c1ccc(OCC(=O)OCC(=O)Nc2ccccc2)cc1)S(=O)(=O)c1cccs1	-4.2	73.8*	1.3	+	-0.9	3.0
NC(=O)c1c(NC(=O)Cn2nc(C(=O)O)c3ccccc3c2=O)sc2c1CCC2	8.7	3.6*	0.0	?	-5.0	-0.5
O=C(NCc1ccco1)c1ccc2c(c1)OCCO2	·	12.6	·	5.4	1.1	-2.0
CC(O)(c1cccnc1)c1nc(-c2ccc(S(C)(=O)=O)cc2)cs1 (stereo unspecified)	·	·	·	·	·	13.8
COCCn1c(SCC(=O)c2c(N)n(C)c(=O)n(C)c2=O)nc2ccccc21	-0.4	61.3*	0.2	3.0*	3.1	-1.0
C=CCSc1nc2ccccc2c(=O)[nH]1	-1.5	-3.7	3.0*	0.2	3.0	11.8
SMILES	eIF4E-4G inh	PABP FP inh	PERK inhibitor	eIF4H inh	PfM18AAP inh	MLLE-PAM2 inh
CCC(C)[C@H](NC(=O)C1CC(=O)N(c2ccc3c(c2)OCO3)C1)C(=O)NC1CCCCC1 (stereo partly specified)	·	?	·	?	19.8	48.9*
Cc1ccc(NC(=O)CCc2nnc3ccc(NCc4ccco4)nn23)cc1	·	7.9	·	20.0	24.4	-12.5
Cc1ccccc1OCC(=O)N/N=C/c1cccn1C	-1.3	6.0	0.0	26.4	-4.6	4.1
Cc1cc(C)nc(SCC2COc3ccccc3O2)n1 (stereo unspecified)	2.3	-6.5	0.6	8.3	-7.0	1.4
O=C(CSc1nnc(CNC(=O)c2c(F)cccc2F)o1)NCc1ccc2c(c1)OCO2	·	·	·	·	·	17.8
CC1CN(C(=O)COC(=O)c2cncc(Br)c2)CC(C)O1 (stereo unspecified)	·	·	·	·	·	-1.8
C/C(=N\NC(=O)COc1cccc(Cl)c1)c1ccc2c(c1)OCCO2	1.9	115.5	1.0	+	2.5	-7.6
CCc1c(C)sc(NC(=O)c2cc(C3CC3)on2)c1C#N	4.1	8.7	·	-8.2	·	36.4*
